# PubChem BioAssay
# Activity calls are given as the source filed them. How the calls were made is not given here.
# Target: Pantothenate synthetase (Mycobacterium tuberculosis (strain ATCC 25618 / H37Rv)) (UniProt P9WIL5)
# Assay: Coupled enzyme confirmation of inhibitors against recombinant Mtb PanC (AID 375);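 further: 0% = full reaction with vehicle and 100% = no enzyme background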
# Settings: coupled enzyme assay; at 10 µM, active compounds read high
# Pantothenate synthetase (Mycobacterium tuberculosis (strain ATCC 25618 / H37Rv)), sequence (P9WIL5 whole entry, looked up): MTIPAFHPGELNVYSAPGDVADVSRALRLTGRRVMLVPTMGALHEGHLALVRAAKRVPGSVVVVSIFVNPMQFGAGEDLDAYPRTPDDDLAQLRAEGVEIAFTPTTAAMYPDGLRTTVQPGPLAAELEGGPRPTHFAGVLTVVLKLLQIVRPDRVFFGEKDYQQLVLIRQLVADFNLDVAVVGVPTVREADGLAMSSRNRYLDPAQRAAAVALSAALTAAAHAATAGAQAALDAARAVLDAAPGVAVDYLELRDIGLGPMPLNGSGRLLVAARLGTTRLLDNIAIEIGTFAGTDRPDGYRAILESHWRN
row,Structure (SMILES),inhibition
1,Cc1nc(NC(=O)c2csc3ccccc23)sc1C,0% (inactive)
2,CCN(CCCNS(=O)(=O)c1ccc2c(c1)oc(=O)n2C)c1cccc(C)c1,0% (inactive)
3,CCC1CCCCN1c1nc(-c2ccncc2)nc2ccccc12 (stereo not given),1% (inactive)
4,O=C(Nc1cccnc1)Nc1ccc(F)c(Cl)c1,0% (inactive)
5,Brc1ccc2[nH]ncc2c1,10% (inactive)
6,Cc1ccc(N(C(=O)c2ccncc2)C2C=CS(=O)(=O)C2)cc1 (stereo not given),5% (inactive)
7,CSc1nnc(-c2nnc(SC)n2-c2ccccc2)n1-c1ccccc1,0% (inactive)
8,Cc1ccc(S(=O)(=O)N2CCOCC2)cc1C(=O)Nc1nc(-c2cccnc2)cs1,0% (inactive)
9,COc1ccccc1C(=O)Nc1ccc(S(=O)(=O)N2CCCC2)cc1,4% (inactive)
10,CC(C)NC(=O)NC(=O)COc1cccc2c1OC(C)(C)C2,0% (inactive)
11,O=C(NC1CCc2ccccc21)C1CCN(S(=O)(=O)c2ccc(-n3cnnn3)cc2)CC1 (stereo not given),10% (inactive)
12,CC1(C)CC(=O)C2=C(C1)N(Cc1ccco1)C(=O)C2(NC(=O)C1CCCCC1)C(F)(F)F (stereo not given),4% (inactive)
13,CC(=O)c1coc2ccc(OCC(=O)O)cc12,0% (inactive)
14,Cc1cnn(C(=S)NCc2ccco2)c1,0% (inactive)
15,Cc1ccc(C)c(Cn2c(=O)n(CCC(=O)NCc3ccco3)c(=O)c3sccc32)c1,9% (inactive)
16,Nc1cc(CN2C(=O)c3ccccc3C2=O)cc(Cl)c1O,0% (inactive)
17,COc1cc2cc(C(c3nnnn3C3CCCC3)N(C)C3CCCCC3)c(=O)[nH]c2cc1OC (stereo not given),9% (inactive)
18,O=C(C1CCCO1)N1CCN(C(c2ccccc2)c2ccccc2)CC1 (stereo not given),0% (inactive)
19,Cc1noc(NS(=O)(=O)c2ccc(N)cc2)c1C,0% (inactive)
20,O=C(NCc1ccc2c(c1)OCO2)c1cccc2c1C(=O)N(C1CCCCC1)C2,5% (inactive)

row,Structure (SMILES),inhibition
1,O=C1c2ccccc2C(=O)N1c1cccc(-c2nc3ccccc3o2)c1,7% (inactive)
2,C=CCOc1ccc(/C(CC)=N/O)c(OC)c1,0% (inactive)
3,COCCN(CC(=O)Nc1ccccc1C)S(=O)(=O)c1ccc(S(=O)(=O)N2CCCC2)cc1,0% (inactive)
4,O=C(CN1CCCN(S(=O)(=O)c2ccc(Br)cc2)CC1)Nc1ccc2cn[nH]c2c1,0% (inactive)
5,CNS(=O)(=O)c1cccc(C(=O)OCC(=O)c2cc(C)n(-c3ccc4c(c3)OCO4)c2C)c1,0% (inactive)
6,CC1(C)NC(=O)N(CC(O)CN(Cc2ccccc2)Cc2ccccc2)C1=O (stereo not given),0% (inactive)
7,Cc1ccc(CSC2=NCCN2C(=O)C2CC2)cc1,2% (inactive)
8,Cc1ccc(N2CCN(S(=O)(=O)N(C)C)CC2)c(C)c1,0% (inactive)
9,N#Cc1c2n(c(=O)[nH]c1=O)CCCCC2,0% (inactive)
10,Cn1c(=O)c2c(nc(N3CCCCC3)n2CCSc2nc3ccccc3o2)n(C)c1=O,8% (inactive)
11,CCCCCn1c(CN2CCN(C(=O)c3ccco3)CC2)nc2c1c(=O)n(C)c(=O)n2C,1% (inactive)
12,O=C(Nc1ccccn1)NC(C(F)(F)F)C(F)(F)F,0% (inactive)
13,COc1ccccc1Oc1coc2c(CN3CCN(C)CC3)c(O)ccc2c1=O,0% (inactive)
14,COC(=O)c1ccccc1NC(=O)c1cnc2sccn2c1=O,5% (inactive)
15,CCc1cccc(NC(=O)C2CCCN(S(=O)(=O)c3c(C)[nH]c(=O)[nH]c3=O)C2)c1 (stereo not given),4% (inactive)
16,N=c1c[n+](N2CCOCC2)[n-]o1,0% (inactive)
17,CCCN(CCC)c1nc2ccccc2n2c(C)nnc12,4% (inactive)
18,CCOC(=O)CNC(=O)CSc1ncnc2c1cnn2-c1ccccc1,0% (inactive)
19,Cc1ccc(CCNC(=O)C2CCCN(S(=O)(=O)c3cnc[nH]3)C2)cc1 (stereo not given),2% (inactive)
20,CCOc1ccc(N(C(C)C(=O)NC2CCCCCC2)S(C)(=O)=O)cc1 (stereo not given),1% (inactive)
